Measured values as given in PubChem BioAssay AID1259418 (Broad Institute, 2018).
The campaign covered roughly 3,400 compounds. About 840 (25%) were called active. Inconclusive results (about 11%) are left out. The list is a sample of the results. Potency and affinity values are given separately. Values without a mark were called inactive.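 Rule for the calls: active = fitted half-maximal concentration of signal decrease at or below twice the sample's top tested concentration; inconclusive = flat curve between -70 and -30 percent, or poor fit; inactive = flat within 30 percent, signal rise, or potency above limit.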

assay: T. gondii growth inhibition with IFN-gamma, dose response, cell-based, ME49Luc, HeLa, luciferase, 72 h (AID 1259418); details: T. gondii ME49Luc in IFN-y HeLa, stronger effect = lower value, -100% = high-dose IFN-γ control wells; at 19.5 µM unless noted

Compound | max activity
O=C(c1ccccc1F)N1CCC2(CC1)Nc1cc(F)ccc1-n1cccc12 | -7.85% [at 2.6 µM]
CCCCC(=O)Nc1ccc(-c2nc(-c3ccccc3)co2)cc1 | 9.5% [at 10 µM]
COCCCN1CCc2nc(SCc3nc(-c4ccc(OC)cc4)oc3C)[nH]c(=O)c2C1 | 25.5% [at 0.16 µM]
Cc1nc(CCNC(=O)C2CCN(S(=O)(=O)c3ccc(F)c(Cl)c3)CC2)cs1 | 8.69% [at 5 µM]
Cc1ccc(-c2coc(-c3ccc(NC(=O)Nc4cccc(Cl)c4)cc3)n2)cc1 | 13.6% [at 2.6 µM]
COc1ccc(-c2cc(C(=O)Nc3ccc4c(c3)CCC(=O)N4)c3ccccc3n2)cc1 | 13.4% [at 5 µM]
Cc1oc(-c2ccccc2)nc1Cn1nnc(-c2nc(-c3cccc(Cl)c3)no2)c1C | -9.25% [at 5 µM]
COc1ccc2[nH]cc(CCNC(=O)c3sc4ncnc(N(C)C5CCCCC5)c4c3C)c2c1 | 9.31% [at 5 µM]
Cc1ccc(-c2coc(-c3ccc(NC(=O)Nc4ccc(F)cc4F)cc3)n2)c(C)c1 | 9.31% [at 0.68 µM]
COc1ccc(Cl)cc1NC(=O)Nc1ccc(-c2nc(-c3ccccc3)co2)cc1 | -16.1% [at 0.68 µM]
COc1ccccc1CNC(=O)CC1N=C2c3ccccc3N=C(SCc3ccc(Cl)cc3)N2C1=O (stereo not given) | 28% [at 5 µM]
O=C(CCC1N=C2c3ccccc3N=C(SCc3ccccc3F)N2C1=O)NCc1ccco1 (stereo not given) | 61.5% [at 10 µM]
COc1ccc(CNC(=O)CC2N=C3c4ccccc4N=C(SCc4cc(=O)n5cc(Cl)ccc5n4)N3C2=O)cc1 (stereo not given) | -22.2%
COc1ccc(CNC(=O)CC2N=C3c4ccccc4N=C(SCc4ccccc4Cl)N3C2=O)cc1 (stereo not given) | 18.1% [at 0.68 µM]
O=C(CCC1N=C2c3ccccc3N=C(SCc3ccccc3Cl)N2C1=O)NCc1cccs1 (stereo not given) | 20.4% [at 5 µM]
COc1ccccc1CNC(=O)CCC1N=C2c3ccccc3N=C(SCc3ccccc3Cl)N2C1=O (stereo not given) | -11% [at 0.35 µM]
COc1ccccc1CNC(=O)CCC1N=C2c3ccccc3N=C(SCc3ccccc3F)N2C1=O (stereo not given) | 8.88%
COc1ccccc1CNC(=O)CC1N=C2c3ccccc3N=C(SCc3cc(=O)n4ccccc4n3)N2C1=O (stereo not given) | 17.5% [at 0.16 µM]
COc1ccc(CNC(=O)CCC2N=C3c4ccccc4N=C(SCc4ccccc4Cl)N3C2=O)cc1 (stereo not given) | -10.1% [at 0.16 µM]
Cc1nc(OCC(=O)Nc2cc(Cl)ccc2C)c2ccccc2n1 | 25.9% [at 0.16 µM]
CCOC(=O)C1CCCN(c2nc(-c3ccc(OC)cc3)nc3ccccc23)C1 (stereo not given) | -19.8% [at 0.16 µM]
CCOC(=O)CSC1=Nc2ccccc2C2=NC(CC(=O)NCc3cccs3)C(=O)N12 (stereo not given) | 29.5%
O=C(CC1N=C2c3ccccc3N=C(SCc3ccccc3F)N2C1=O)NCc1ccccc1 (stereo not given) | 8.54% [at 0.16 µM]
O=C(CC1N=C2c3ccccc3N=C(SCc3ccccc3F)N2C1=O)NCc1ccc(F)cc1 (stereo not given) | 15.6% [at 0.68 µM]
N#CCSC1=Nc2ccccc2C2=NC(CCC(=O)NCc3cccs3)C(=O)N12 (stereo not given) | 19.3% [at 1.35 µM]

Compound | max activity
Cc1ccc(-c2coc(-c3ccc(NC(=O)NCCc4ccccc4)cc3)n2)cc1 | 19.3% [at 2.6 µM]
Clc1ccc(-c2nc(NC3CCCCC3)c3ccccc3n2)cc1 | 16.4%
Clc1ccc(-c2nc(NC3CCCCCC3)c3ccccc3n2)cc1 | 14.3% [at 10 µM]
COc1ccc(-c2nc(NC3CCCCCC3)c3ccccc3n2)cc1 | 19.2% [at 0.16 µM]
COc1ccc(-c2nc(Nc3cc(OC)cc(OC)c3)c3ccccc3n2)cc1 | 19% [at 5 µM]
COc1ccc(-c2nc(NC3CCCCC3)c3ccccc3n2)cc1 | -27.2% [at 5 µM]
COc1ccc(-c2nc(Nc3ccccc3F)c3ccccc3n2)cc1 | 11.7%
COc1ccc(-c2nc(Nc3ccc(Cl)cc3C)c3ccccc3n2)cc1 | -19.8% [at 10 µM]
Cc1cnc(N2CC[C@H]3CN(CC(=O)N(C)C)S(=O)(=O)[C@@H]3CC2)nc1 | 21.5%
O=C(CCc1ccc2nc(-c3ccccc3)[nH]c2c1)N1CCC(N2CCCCC2)CC1 | 57.7%
c1ccc(-n2ncc3c(NC4CCCCCCCCCCC4)ncnc32)cc1 | 53.5% [at 10 µM]
Cc1nc(-c2ccc(F)cc2)sc1-c1ccc(SCCN2CCCCC2)nn1 | 10.2% [at 0.16 µM]
Cc1ccc(Cn2c(=O)c3nn(C)cc3n3c(=O)n(Cc4nc(-c5cccc(C)c5)oc4C)nc23)cc1 | 8.72% [at 10 µM]
COc1ccc(-c2nc(N3CCN(c4cc(C)ccc4C)CC3)c3ccccc3n2)cc1 | 11.7% [at 0.68 µM]
O=C(CCC1N=C2c3ccccc3N=C(SCc3ccccc3F)N2C1=O)NC1CCCCC1 (stereo not given) | 96.1%
O=C(CC1N=C2c3ccccc3N=C(SCc3ccccc3Cl)N2C1=O)NC1CCCCC1 (stereo not given) | 14%
O=C(CC1N=C2c3ccccc3N=C(SCc3cccc(Cl)c3)N2C1=O)NC1CCCCC1 (stereo not given) | -15.8% [at 0.16 µM]
Cc1ccc(CSC2=Nc3ccccc3C3=NC(CC(=O)NC4CCCCC4)C(=O)N23)cc1 (stereo not given) | 39.6%
Cc1cccc(C(=O)N2CCC3(CC2)Nc2ccc(Cl)cc2-n2cccc23)c1 | 5.23%
COc1ccc(OC)c(NC(=O)Nc2ccc(-c3nc(-c4ccccc4)co3)cc2)c1 | 13.4% [at 0.68 µM]
COc1ccc(-c2nc(Nc3cccc(C(F)(F)F)c3)c3ccccc3n2)cc1 | -7.84% [at 5 µM]
N#C[C@@H]1[C@@H](c2ccc(-c3cccnc3)cc2)[C@H](CO)N1C(=O)Nc1ccc(F)cc1 | 48.3% [at 10 µM]
CCOc1cccc(-c2noc(-c3nnn(Cc4nc(-c5ccc(C)cc5)oc4C)c3C)n2)c1 | -11.7% [at 0.68 µM]
CN1C(=O)CCc2cc(NC(=O)c3cnccn3)ccc21 | 158% [at 10 µM]
COc1ccc(-c2nc(Nc3cc(Cl)ccc3OC)c3ccccc3n2)cc1 | 12.5% [at 0.68 µM]

Compound | max activity
Cc1ccc2c(c1)cc(S(=O)(=O)c1ccccc1)c(=O)n2CC(=O)NCC1CCCO1 (stereo not given) | -10.7% [at 10 µM]
CCOc1ccccc1NC(=O)N1CCN(Cc2nc(-c3ccc(C)cc3)oc2C)CC1 | -15.8%
COc1ccc(OC)c(CNc2nc(-c3ccc(Cl)cc3)nc3ccccc23)c1 | 14.3%
N#C[C@@H]1[C@@H](c2ccc(-c3cccc(F)c3)cc2)[C@H](CO)N1C(=O)NC1CCCC1 | 20.3% [at 10 µM]
N#C[C@H]1[C@@H](c2ccc(-c3cccc(F)c3)cc2)[C@@H](CO)N1C(=O)NC1CCCC1 | 14.8% [at 2.6 µM]
Cc1nc(-c2ccc(F)cc2)sc1-c1ccc(SCc2ccccc2)nn1 | 20.5% [at 10 µM]
COc1ccc(-c2nc(N3CCN(c4cc(Cl)ccc4C)CC3)c3ccccc3n2)cc1 | 23.2% [at 1.35 µM]
Cc1ccccc1-c1nc(CN2CCN(C(=O)NC3CCCCC3)CC2)c(C)o1 | -12% [at 0.35 µM]
Cc1cccc(-c2nc(Cn3nnc(-c4nc(-c5ccc(C(F)(F)F)cc5)no4)c3C)c(C)o2)c1 | -7.24% [at 0.16 µM]
Cc1ccc(C)c(N2CCN(c3nc(-c4ccc(Cl)cc4)nc4ccccc34)CC2)c1 | 16.9%
O=S(=O)(c1ccc2c(c1)CCCC2)N1CCC2(CC1)NCCN=C2NCc1ccc2c(c1)OCO2 | 10.2%
Cc1ccc(S(=O)(=O)N2CCC3(CC2)NCCN=C3NCc2ccc3c(c2)OCO3)c(C)c1 | -18.3%
CC(C)Cc1ccc(S(=O)(=O)N2CCC3(CC2)NCCN=C3NCc2ccc3c(c2)OCO3)cc1 | 12.4% [at 10 µM]
COc1ccccc1NC(=O)COc1nc(C)nc2ccccc12 | 14.7%
COc1ccc(S(=O)(=O)N2CCC[C@@H]2C(=O)NCCc2csc(C)n2)cc1OC | 10.7% [at 10 µM]
O=C(Cc1ccccc1)N1CCC2(CC1)CC(N1CCCC1)CO2 (stereo not given) | 17.6% [at 2.6 µM]
CC(C)CCNC(=O)Cn1c(=O)c(S(=O)(=O)c2ccccc2)cc2ccccc21 | -14% [at 0.16 µM]
COc1cccc(CCC(=O)Nc2ccc3c(c2)CCC(=O)N3C)c1 | 3.19%
CCN1C(=O)CCc2cc(NC(=O)Cc3ccc(OC)cc3)ccc21 | 7.03% [at 2.6 µM]
CN1C(=O)CCc2cc(NC(=O)c3cccc(C(F)(F)F)c3)ccc21 | 6.55% [at 0.68 µM]
CCN1C(=O)CCc2cc(NC(=O)Cc3ccc(Cl)cc3)ccc21 | 8.3% [at 2.6 µM]
COc1ccc(CC(=O)Nc2ccc3c(c2)CCC(=O)N3C)cc1Cl | 7.75% [at 10 µM]
COCC(=O)Nc1ccc2c(c1)CCC(=O)N2C | 6.56% [at 0.16 µM]
CN1C(=O)CCc2cc(NC(=O)Cc3c(F)cccc3Cl)ccc21 | -7.19% [at 5 µM]
CN1C(=O)CCc2cc(NC(=O)C3CC3)ccc21 | -5.59% [at 0.16 µM]
